Compounds with a hit are over-represented: about 1.5% of the library has one in this group of screens.
AI-2 QS mod = Vibrio harveyi AI-2 quorum sensing modulation; Vibrio harveyi JMH597 AI-2 luminescence/OD600 ratio, 9 h; stronger effect = lower value; strain lacks LuxN and CqsS sensors; 0 = neutral-control median; activity change, % at 7.5 µM; 300,000 tested, 0.4% active; in the data active = activity change below about -75%, passing the limit was not always enough;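 note: luminescence divided by OD600 gain over 9 h not by final OD600 alone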
HGIII-sPLA2 inh = Blocks human group III sPLA2 activity. QFRET BODIPY PC-A2 liposome hydrolysis, fluorescence. Q9NZ20. AID 743126. inhibition, % at 12.2 µM. 370,000 tested, 0.56% active;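 active = inhibition above mean plus 3 SD of compounds lying within the high and low control bounds, cut at about 19% in these data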
Target sequence (Q9NZ20 whole entry, looked up): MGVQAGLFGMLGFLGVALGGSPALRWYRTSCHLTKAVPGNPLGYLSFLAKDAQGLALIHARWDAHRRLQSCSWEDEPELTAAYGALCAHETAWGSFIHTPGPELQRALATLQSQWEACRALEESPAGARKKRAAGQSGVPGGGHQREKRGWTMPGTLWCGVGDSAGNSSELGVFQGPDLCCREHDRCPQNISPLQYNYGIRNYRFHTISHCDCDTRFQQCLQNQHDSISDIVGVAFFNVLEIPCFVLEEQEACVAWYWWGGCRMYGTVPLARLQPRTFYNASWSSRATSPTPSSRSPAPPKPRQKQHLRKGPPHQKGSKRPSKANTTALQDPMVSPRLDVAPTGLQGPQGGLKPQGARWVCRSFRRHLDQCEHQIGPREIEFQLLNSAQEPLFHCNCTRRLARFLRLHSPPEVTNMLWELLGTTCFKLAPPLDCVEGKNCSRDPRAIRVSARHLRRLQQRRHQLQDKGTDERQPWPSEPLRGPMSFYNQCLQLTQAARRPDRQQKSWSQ
ARNT-TACC3 inh = disruptors of human ARNT/TACC3 interaction; Q9Y6A5; AlphaScreen His-ARNT PAS-B/GST-TACC3 binding, luminescence; TACC3 fragment carries E629A point mutation; inhibition, % at 9.99 µM; 390,000 tested, 0.66% active; AID 623870;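 active = mean inhibition of replicates at least 50% and at least half of replicates each reaching 50%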
Rin1 Abl inh = blocks binding of human Rin1 to Abl | 360,000 tested, 0.4% active | TR-FRET Rin1/Abl binding, biochemical | AID 588664 | P00519+Q13671 | inhibition, % at 7.35 µM; in the data active = inhibition above about 5%, passing the limit was not always enough
Rin1 Abl conf = confirmation of inhibitors of human Rin1-Abl interaction; shares compounds with Rin1 Abl inh; TR-FRET Rin1-Abl binding, purified proteins; inhibition, % at 7.35 µM; 1,300 tested, 49% active
GFP quencher = quenches GFP fluorescence, counter-screen for Rin1-Abl inhibitors; shares compounds with Rin1 Abl inh; inhibitors/quenchers counterscreen; inhibition, % at 6.75 µM; 1,300 tested, 8.5% active;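 note: ABL1-eGFP fusion protein alone without its partner RIN1-SBP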
GFP quench DR = GFP fluorescence interference dose response | IC50, µM | shares compounds with Rin1 Abl inh | AID 602182 | GFP fluorescence interference/quenching counterscreen | 230 tested, under 10 active; call rule not given here;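 note: ABL1-eGFP fusion protein alone without its RIN1 binding partner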
Each line names hits and unclear results; the compound was inactive in the other large screens (follow-up assays come after a bar, where shown). Cut-off read from the data, not from the text of the source, unless noted: active = inhibition above about 6.5%; inactive = the rest.

C[C@@H]1CN([C@@H](C)CO)C(=O)c2cc(NC(=O)Cc3ccccc3)ccc2O[C@@H](C)CCCCO[C@H]1CN(C)Cc1ccc2c(c1)OCO2	none (no result: AI-2 QS mod, HGIII-sPLA2 inh, Rin1 Abl inh)
COC(=O)C[C@H]1C[C@@H]2c3cc(NC(=O)NC4CCCCC4)ccc3O[C@@H]2[C@H](CO)O1	none (no result: AI-2 QS mod, HGIII-sPLA2 inh, Rin1 Abl inh)
COc1ccccc1CNC(=O)CSc1nnc2ccc(-c3cccnc3)nn12	Rin1 Abl inh 13 | Rin1 Abl conf 17 | GFP quencher inactive | GFP quench DR inactive
COC(=O)c1cc(O)cc(OC)c1Oc1cc(C)cc(O)c1C(=O)O	Rin1 Abl inh 20.2 (no result: AI-2 QS mod) | Rin1 Abl conf 21.0 | GFP quencher inactive | GFP quench DR inactive
O=C(C[C@@H]1C=C[C@H](NC(=O)C2CCC2)[C@H](CO)O1)NC1CCC1	none (no result: AI-2 QS mod, HGIII-sPLA2 inh, Rin1 Abl inh)
O=C(Nc1nc(-c2cc(Cl)sc2Cl)cs1)c1ccc(Br)s1	Rin1 Abl inh 6.0 | Rin1 Abl conf inactive | GFP quencher inactive
O=C(O)c1ccc(COc2ccccc2Cl)cc1	Rin1 Abl inh 5.0 (no result: ARNT-TACC3 inh) | Rin1 Abl conf inactive | GFP quencher inactive
CO[C@@H]1CN(C)C(=O)c2cc(NC(=O)Nc3ccccc3Cl)ccc2OC[C@@H](C)N(C)C[C@H]1C	none (no result: AI-2 QS mod, HGIII-sPLA2 inh, Rin1 Abl inh)
CCCCOc1ccc(C(C)NC(=O)CCS(=O)(=O)Cc2ccc(C)cc2)cc1 (stereo not drawn)	Rin1 Abl inh 4.4 | Rin1 Abl conf inactive | GFP quencher inactive
COc1ccc(S(=O)(=O)N2CC[C@@H]3[C@@H](CO)Nc4ccc(-c5cccc(C#N)c5)cc4[C@@H]32)cc1	none (no result: AI-2 QS mod, HGIII-sPLA2 inh, Rin1 Abl inh)
CCNC(=O)C[C@@H]1CC[C@H]2[C@@H](COc3ccc(NC(=O)c4ccc5c(c4)OCO5)cc3C(=O)N2C)O1	none (no result: AI-2 QS mod, HGIII-sPLA2 inh, Rin1 Abl inh)
COc1ccc(/C=C/C(=O)NC(=S)NNC(=O)c2cccs2)cc1	none
CC[C@]12c3[nH]c4ccc(Cl)cc4c3CCN1C(=O)[C@@H](CC(=O)NCC13CC4CC(CC(C4)C1)C3)C[C@@H]2C(=O)N1CCN(C(=O)c2ccco2)CC1	Rin1 Abl inh 20.5 (no result: AI-2 QS mod) | Rin1 Abl conf 16.0 | GFP quencher inactive
Cc1ccc(C(=O)NNC(=O)c2ccco2)cc1	none
COc1ccccc1CCC(=O)Nc1cc(S(=O)(=O)N2CCOCC2)ccc1N1CCCC1	none
O=C1Cc2cccc(=O)c(O)c2C(=O)O1	Rin1 Abl inh 8.2 (no result: AI-2 QS mod, ARNT-TACC3 inh) | Rin1 Abl conf 9.6 | GFP quencher inactive
CC(=O)Oc1ccc(/C=C2/C(=O)N(c3ccccc3)N=C2C)cc1	Rin1 Abl inh 10.8 | Rin1 Abl conf inactive | GFP quencher inactive
O=C(NN1CCOCC1)c1cccc(Br)c1	none (no result: ARNT-TACC3 inh)
CN(C(=O)c1ccc(NC(=O)Cc2ccc(NC(=O)C3CCN(C(=O)C4CC4)CC3)cc2)cc1)C1CC1	Rin1 Abl inh 37.0 (no result: AI-2 QS mod) | Rin1 Abl conf 34.1 | GFP quencher inactive | GFP quench DR inactive
O=C(N[C@@H]1CC[C@H](CCNS(=O)(=O)c2ccccc2)O[C@@H]1CO)c1cccnc1	none (no result: AI-2 QS mod, HGIII-sPLA2 inh, Rin1 Abl inh)
CCNC(=O)Nc1ccc2c(c1)C(=O)N(C)[C@@H]1CC[C@H](CC(=O)N[C@@H](C)c3ccccc3)O[C@@H]1CO2	none (no result: AI-2 QS mod, HGIII-sPLA2 inh, Rin1 Abl inh)
CCC1(CC)C(=O)C2=C3C1[C@H](C(=O)OC)C=C(C(=O)OC)C[C@H]3n1c(=O)n(-c3ccccc3)c(=O)n1[C@H]2C (stereo partly drawn)	Rin1 Abl inh 24.0 (no result: ARNT-TACC3 inh) | Rin1 Abl conf 22.6 | GFP quencher inactive | GFP quench DR inactive
CCN(CC)c1ccc(N=Cc2ccc(N(CC)CC)cc2O)cc1	Rin1 Abl inh 11.2 | Rin1 Abl conf inactive | GFP quencher inactive
O=[N+]([O-])c1ccc(Nc2ccc(Cl)cc2)nc1	none
O=C(Nc1nnc(Cc2ccc(Cl)cc2)s1)c1ccco1	Rin1 Abl inh 7.4 | Rin1 Abl conf inactive | GFP quencher inactive
Cc1ccccc1-c1nnnn1C1CCS(=O)(=O)C1 (stereo not drawn)	none (no result: ARNT-TACC3 inh)
O=C(Cc1ccc(NC2=NC3CS(=O)(=O)CC3S2)cc1)NCc1ccccc1Cl (stereo not drawn)	Rin1 Abl inh 16.2 | Rin1 Abl conf 16.4 | GFP quencher inactive
O=C(NCC1CCCCC1)[C@H]1[C@H](CO)[C@H]2Cn3c(ccc(-c4ccccc4)c3=O)[C@@H]1N2	none (no result: AI-2 QS mod, HGIII-sPLA2 inh, Rin1 Abl inh)
COC(=O)c1cc(OC)nc(OC)c1	none
Cc1ccc(Nc2nc(N)nc(CSc3nnc(-c4ccncc4)o3)n2)cc1	Rin1 Abl inh 9.6 (no result: AI-2 QS mod) | Rin1 Abl conf 10.1 | GFP quencher inactive
Cc1nn(S(=O)(=O)c2cccc([N+](=O)[O-])c2)c(C)c1Br	none
CC(C)(C)[C@@H]1C=C(C(=O)N2CCN(Cc3ccccc3)CC2)O[C@H](OCc2ccc(CO)cc2)C1	none
Cc1ccnc(NC(c2ccccc2O)c2oc(CO)cc(=O)c2O)c1 (stereo not drawn)	Rin1 Abl inh 27 | Rin1 Abl conf 9.8 | GFP quencher inactive
COC1=CC(=O)c2c(ccc3ncnc(N)c23)C1=O	ARNT-TACC3 inh 31, Rin1 Abl inh 17 (no result: AI-2 QS mod) | Rin1 Abl conf 31 | GFP quencher inactive | GFP quench DR inactive
Cc1ccc(NS(=O)(=O)c2cc(OCC(N)=O)c(C)cc2Cl)cc1C	Rin1 Abl inh 12 (no result: ARNT-TACC3 inh) | Rin1 Abl conf inactive | GFP quencher inactive
CO[C@H]1CN(C)C(=O)c2ccc(NC(=O)c3cccc(F)c3)cc2OC[C@@H](C)N(CC2CC2)C[C@H]1C	none (no result: AI-2 QS mod, HGIII-sPLA2 inh, Rin1 Abl inh)
Cc1ccc(S(=O)(=O)N(C)C[C@@H]2Oc3ncc(C#CC4(O)CCCC4)cc3C(=O)N([C@H](C)CO)C[C@@H]2C)cc1	none (no result: AI-2 QS mod, HGIII-sPLA2 inh, Rin1 Abl inh)
CCCNC(=O)N[C@@H]1CC[C@H](CC(=O)NC2CCC2)O[C@@H]1CO	none (no result: AI-2 QS mod, HGIII-sPLA2 inh, Rin1 Abl inh)
COc1ccc(Br)cc1CN(C)C(=O)c1ccccc1OCc1c(C)noc1C	Rin1 Abl inh 9.0 | Rin1 Abl conf inactive | GFP quencher inactive
O=C(CCNC(=O)c1ccc(Br)cc1)NCc1ccncc1	Rin1 Abl inh 10 | Rin1 Abl conf inactive | GFP quencher inactive
O=C(c1ccc(OC2CCN(C/C=C/c3ccccc3)CC2)cc1)N1CCCCC1	Rin1 Abl inh 6.3 | Rin1 Abl conf inactive | GFP quencher inactive
CCCN1C[C@@H](C)[C@H](OC)CN(C)C(=O)c2ccc(NC(=O)c3cccc(OC)c3)cc2OC[C@H]1C	none (no result: AI-2 QS mod, HGIII-sPLA2 inh, Rin1 Abl inh)
Cc1ccc(NC(=O)Nc2ccc3c(c2)nc(C)n3C)cc1C	none (no result: HGIII-sPLA2 inh, ARNT-TACC3 inh, Rin1 Abl inh)
Cc1ccc(Cl)cc1N1CCN(C(CC(C)C)c2nnnn2CC2CCCO2)CC1 (stereo not drawn)	Rin1 Abl inh 7.4 | Rin1 Abl conf inactive | GFP quencher inactive
COC(=O)C1CCN(C(=O)COC(=O)Cc2c[nH]c3ccccc23)CC1	Rin1 Abl inh 5.2 | Rin1 Abl conf inactive | GFP quencher inactive
COc1cc(/C=N/NC(=O)CSc2ccccn2)ccc1OC(C)C	Rin1 Abl inh 16.5 | Rin1 Abl conf 25.5 | GFP quencher inactive | GFP quench DR inactive
CCc1nnc(NC(=O)CSc2nnc(CNC(=O)c3cc(OC)c(OC)c(OC)c3)o2)s1	Rin1 Abl inh 8.2 | Rin1 Abl conf inactive | GFP quencher inactive

Source: PubChem BioAssay
